Bioassay records deposited in PubChem by National Center for Advancing Translational Sciences (NCATS).
Compounds with a hit are over-represented: about 2.9% of the library has one in this group of screens.
p53 reactivation: mutant p53 re-activation in reporter cells | Potency, µM (series often up to 92.2 µM), without a hit: at the top dose activity change, positive = activation, most hits filed as activators | H1299 p53-A138V BP100-luciferase reporter, luminescence, 24 h | actives 0.063% (n = 320,000); also: potency is read from the fitted curve at half-maximal effect; % of control where 0% means no effect; nearly all actives have a fitted effect of over 45% in size
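H1299 (p53-null), stable ts p53-A138V + BP100-Luc; 1000 cells/well, Opti-MEM/10% FBS; cpd 4 pt, 1:5; 24 h, 37 deg C, 5% CO2; detection reagent 10 min RT; luminescence.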
ClpP mod: qHTS Assay for Activators of ClpP. ATP-dependent Clp protease proteolytic subunit (Bacillus subtilis (strain 168)), P80244. purified B. subtilis ClpP, FRET peptide cleavage, 20 min. Potency, µM (top dose mostly 57.5 µM), inactives show at the top dose activity change, negative = active. actives 1.9% (n = 340,000). AID 651965, 2013; active = well fitted falling curve with a large enough effect; inconclusive = small, poorly fitted or top-dose-only effect; inactive = no such curve, though single readings can be large or run the other way; also: potency is read from the fitted curve at half-maximal effect; the source files actives as falling curves though it sought activators and does not explain the sign; nearly all actives have a fitted effect of over 65% in size
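Buffer: 100 mM Tris/HCl pH8, 100 mM KCl, 0.05% low protease BSA, 2.5% glycerol, 0.01% Tween-20. ClpP 10 microg/mL final; 20 min RT; delta FRET normalized to ADEP and DMSO controls.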
LDHA inh: LDHA (human) enzyme inhibition. activity change, % (values are at about 110 or 230 µM). actives 0.15% (n = 480,000). purified LDHA, NADH/diaphorase-resazurin fluorescence; stronger effect = lower value. P00338. AID 1347041; in the data active = activity change below about -30%; inconclusive = mostly about -25% to -30%;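 also: plate controls were DMSO wells for no effect and wells without enzyme for full effect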
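Enzyme activity of human lactate dehydrogenase 5 (2 nM; 0.06 mM NADH, 0.2 mM pyruvate, 5 min, RT) is measured via a resazurin/diaphorase fluorescence readout of residual NADH.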
GLP1R ag: activates the human GLP-1 receptor. AID 624172. Potency, µM (titrated, usually from 45.6 µM), for the others: at the highest dose activation, actives largely listed as activators. HEK293 GLP-1R CRE-luciferase, luminescence, 4-6 h; cells express a hypersensitive GLP-1R form. P43220. actives 0.007% (n = 380,000); also: potency is read from the fitted curve at half-maximal effect; % of control where 0% means no effect
GLP1R inv ag: GLP-1 receptor (human) inverse agonism; actives 1.6% (n = 410,000); HEK293 GLP-1R CRE-luciferase, luminescence, 24 h; GLP-1R form is constitutively active; Potency, µM (top dose mostly 38.3 µM), without a hit: at the highest dose activity change, negative = inhibition, usual class: inhibitors; also: potency is read from the fitted curve at half-maximal effect; % is scaled to controls: 0 for no effect and ±100 for the full control effect; nearly all actives have a fitted effect of over 55% in size
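Cells are plated, allowed 12 hours at 37 deg C, then treated with compounds for 24 hr before luciferase detection reagent is added and luminescence is read after 12 min at room temperature. The HEK293 line carries constitutively active GLP-1R with a cAMP-responsive reporter.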
GLP1R cytotox: cytotoxicity counter-screen for GLP-1 receptor inverse agonists | HEK293 cAMP-luciferase reporter cells, luminescence, 24 h | Potency, µM (top dose mostly 38.3 µM), for inactives: at the top dose activity change, negative = inhibition, actives largely listed as inhibitors | actives 0.13% (n = 410,000) | AID 624418;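 also: loss of luciferase light is scored as toxicity; potency is read from the fitted curve at half-maximal effect; % is scaled to controls: 0 for no effect and ±100 for the full control effect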
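Here, cytotoxicity is scored as loss of luminescence. The MLSMR collection was tested on cells seeded in medium containing 10% Nu serum, with a 24 hr compound exposure preceded by 12 hours of culture.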
Numbers without * were called inactive; i = inactive; ? = inconclusive; · = no result shown; [ ] = dose if it differs, or a comment. Unless noted, calls follow the shape of the dose curve; as a rule, active = well fitted curve in the direction sought with a large enough effect; inconclusive = small, poorly fitted or top-dose-only effect, or another doubt; inactive = no such curve, though single readings can be large; an effect the other way counts as inactive or inconclusive.

SMILES | p53 reactivation | ClpP mod | LDHA inh | GLP1R ag | GLP1R inv ag | GLP1R cytotox
O=C(c1cnn(-c2ccccc2)c1)c1cc(F)ccc1O | ? | -7% | -3 | 8% | 0% | 29%
CCCCn1cnc2c(SCCc3ccccc3)nc(N)nc21 | · | 28µM* | -2 | 3% | ? | -3%
CCC(C#CCN1CCCC1)(CC)OCCC#N | · | · | -18 | · | · | ·
COc1cc(/C=C/C(=O)Nc2nnc(CC(C)C)s2)cc(OC)c1OC | -1% | 35µM* | 0 | 13% | 11% | 6%
CCOc1ccc(-n2nc(CO)c(C(=O)NCc3cccnc3)n2)cc1 | · | 6.3µM* | -5 | · | -13% | -2%
CCn1nc(C)c(CNC(=O)Nc2ccccc2C(=O)OC)c1C | 3% | 2% | -10 | 1% | 17%[7.66 µM] | 20%[7.66 µM]
COc1cc(NC(=O)c2cc3ccccc3cc2O)c(OC)cc1Cl | 4% | 13% | 0 | -3% | ? | 37%
O=C(CN1CCN(CC(=O)Nc2ccccc2Cl)CC1)Nc1ccc(F)c(F)c1 | 0% | -3% | -1 | -2% | -27% | -6%
Cc1cc(C)n(/N=C\c2c(O)ccc3ccccc23)c(=O)c1C(N)=O | 2% | -5% | 9 | -5% | 0% | ?
Cc1ccc(NCc2ccc(O)cc2)cc1 | · | · | 14 | · | · | ·
CC(NC(=O)c1ccc2nc(Cc3ccccc3)oc2c1)c1ccccc1 (centres undefined) | · | -3% | -4 | · | -28% | -4%
OC(c1ccc(F)cc1)c1ncc(-c2ccc(Oc3ccccc3)cc2)[nH]1 (centres undefined) | · | -4% | -7 | -6% | 10µM* | -11%
COc1cc2cc(CN(CCc3cccc(C)c3)C(=S)NCCCN(C)C)c(=O)[nH]c2cc1OC | 2% | 28µM* | -3 | -11% | ? | -20%
COc1cc(Cl)c(C)cc1NC(=O)c1cn(C2CCCC2)c(=O)c2c1c1ccccc1n2C | · | -7% | -15 | · | 0% | -1%
CCOc1ccc(-n2cnnn2)cc1S(=O)(=O)Nc1c(C)cccc1C | -11% | -7% | -6 | 0% | 4% | 1%
Cc1cccc(-n2cnc(C(=O)O)c2)n1 | -4% | · | 9 | 6% | 2% | 1%
O=[N+]([O-])/C=C\c1ccc(N2CCOCC2)cc1 | · | 0% | -4 | -7% | 11µM* | ?
O=C(c1ccco1)N1CCN(C(c2coc3ccc(Cl)cc3c2=O)c2nnnn2C2CCCC2)CC1 (centres undefined) | · | 0% | -4 | -9% | 2% | -12%
CN(CC(=O)Nc1cccc(F)c1)CC(=O)Nc1cccc(S(=O)(=O)N2CCCCC2)c1 | -3% | -1% | -7 | -1% | 7.9µM* | -24%
CC(C)Oc1cccc(C(=O)C2CCCN(Cc3cccn3-c3cccnc3)C2)c1 (centres undefined) | -1% | -2% | 3 | 3% | ? | -9%
O=C(Nc1cccn(Cc2ccc(F)cc2)c1=O)NC1CCCCC1 | 0% | 18µM* | 11 | -4% | 0% | 11%
Cc1cc(C(=O)NNc2ccccc2F)no1 | 0% | · | -1 | 9% | ? | ?
O=C1/C(=C/c2cccc([N+](=O)[O-])c2)CCc2ccccc21 | ? | 0% | -5 | -19% | -17% | -1%
Cc1ccc(C)c(NC(=O)C(C)N(C)Cc2ccc3ccccc3c2)c1 (centres undefined) | · | · | 6 | · | · | ·
COc1ccc(S(=O)(=O)N(CC(=O)O)c2ccccn2)cc1 | -6% | -4% | -5 | -2% | 9% | -6%
SMILES | p53 reactivation | ClpP mod | LDHA inh | GLP1R ag | GLP1R inv ag | GLP1R cytotox
CCOCCCNC(=O)CSCc1nc(-c2ccc(C)cc2)oc1C | · | · | -34* | · | · | ·
C/C=C(/C)C(=O)O[C@@H]1c2c(ccc3ccc(=O)oc23)O[C@@H]1C(C)(C)OC(=O)/C(C)=C\C | 0% | 4% | 1 | -1% | 13µM* | 5%
CN[C@H]1C[C@H]2c3[nH]c4ccc(-c5cccc(C)c5)cc4c3CCN2C[C@H]1[C@H](C)O | · | -12% | -21 | -6% | 11µM* | ?
C=CCOc1ccc2c(OC)c3ccoc3nc2c1OC | ? | 22µM* | 4 | 3% | 42% | -2%
Cc1ccc(-n2cnc3cc(NCc4cccs4)ccc32)cc1 | ? | 22µM* | 16 | 14% | ? | -9%
NC(=O)c1c(NC(=O)C2COc3ccccc3O2)sc2c1CCN(Cc1ccccc1)C2 (centres undefined) | 2% | · | -3 | 3% | -14% | 1%
Cc1cccc(NC(=O)CSc2nc3ccccc3c3nc(CCc4c(C)n[nH]c4C)nn23)c1 | -13% | 0% | -3 | -16% | ? | 5µM*
COc1ccc2cc(S(=O)(=O)NC3CC(C)(C)NC(C)(C)C3)ccc2c1 | 1% | 28µM* | -1 | -3% | ? | 24%
Cc1c(C(=O)N2c3ccccc3CC2C)oc2ccccc12 (centres undefined) | ? | 1% | 0 | -3% | 10µM* | -16%
COC(=O)C1C(=O)C=C(N2CCOCC2)CC1(C)C (centres undefined) | 6% | 13µM* | -6 | -2% | 4% | -6%
CCc1cc2c(=O)c(-c3ccc4c(c3)OCO4)coc2c(CN(C)C)c1O | 4% | 4% | -4 | -1% | -24% | 2%
O=c1ccc(Br)c[nH]1 | -6% | -3% | 1 | 6% | 7% | -4%
CCCCc1nc(N2CCOCC2)c(C#N)c2c1CCCC2 | ? | 25µM* | -4 | 8% | ? | -6%
C=CCN(c1ccccc1OC)S(=O)(=O)c1cccc(C(=O)OCC(=O)N2CC(C)OC(C)C2)c1 (centres undefined) | -3% | -3% | 1 | 3% | -17% | 27%
CN1CC[C@H](CN2c3ccccc3Sc3ccccc32)C1 | · | -4% | 3 | -2% | · | ·
CCC(=O)N/N=C/c1ccc(OS(=O)(=O)c2ccccc2)cc1 | -4% | 0% | -3 | -2% | -22% | -14%
Cc1cc(Nc2ccc3c(c2)OCCO3)c2cccc(C)c2n1 | -7% | 32µM* | -4 | 4% | ? | 8.9µM*
CCOc1ccc2[nH]c3c(NCCC(C)C)ncnc3c2c1 | 1% | 3% | -2 | -2% | ? | -24%
COc1ccccc1CNC(=O)c1ccc(CS(=O)(=O)c2ccccc2C)o1 | ? | 0% | -4 | 5% | -5% | 0%
O=[N+]([O-])c1ccccc1SNc1ccccc1 | · | -2% | 0 | 0% | ? | -5%
Cc1ccc(CN(Cc2ccco2)C(=S)NCC(=O)O)cc1 | 8% | 0% | -1 | 0% | 8% | 1%
